Assay results as given in PubChem BioAssay AID539 (SRMLSC, 2006).
In all, about 65,000 compounds went through this assay and about 320 (0.49%) were called active.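 How the source made its calls: active means top-ranked compounds by inhibition in the single 10 µM screen, taking a fixed number of the strongest; inactive means the rest, inconclusive results apart.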 The entries come from a sample that favours actives as a whole.

System: phosphomevalonate kinase (Streptococcus pneumoniae D39)
Test: S. pneumoniae PMK inhibitors, primary screen, biochemical, mevalonate pathway, pilot trial included (AID 539);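 further: 0% = full reaction with DMSO carrier and 100% = background rate without enzyme reaction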
Settings: purified PMK, PK/LDH-coupled NADH absorbance 340 nm, at 10 µM, stronger effect = higher value
[1] = measured here: pilot screen replicates

Row | SMILES | inhibition | inhibition [1] [%]
1 | COC(=O)CCSc1nccn1Cc1ccccc1 | 0% (inactive) | –
2 | CCc1nnc(NC(=O)CSc2nc3c(c(=O)n2-c2ccccc2OC)SCC3)s1 | 0% (inactive) | –
3 | COc1cc(C2C(C(=O)c3sc(C)nc3C)=C(O)C(=O)N2CCN(C)C)cc(OC)c1OC (stereo not drawn) | 17% (inactive) | –
4 | Cc1ccc(C)n1C(Cc1ccccc1)C(=O)O (stereo not drawn) | 7% (inactive) | –
5 | Cc1ccccc1Cn1c(=O)[nH]c2ccccc21 | 15% (inactive) | –
6 | CC1CCCCC1NC(=O)CCS(=O)(=O)c1cccc2nonc12 (stereo not drawn) | 0% (inactive) | –
7 | c1ccc(CCn2nnnc2CN2CCN(C3CCCC3)CC2)cc1 | 0% (inactive) | 0.5
8 | Cc1cc(NC(=O)Cn2nc(C(F)(F)F)c3c2CCCC3)no1 | 3% (inactive) | –
9 | CCc1nnc(NC(=O)c2cccs2)s1 | 35% (active) | –
10 | COc1ccc(OC)c2[nH]c(=O)c(CCNC(=O)C(C)(C)C)cc12 | 7% (inactive) | –
11 | C=CCn1c(C)cc(C(=O)CN2C(=O)c3ccccc3C2=O)c1C | 13% (inactive) | –
12 | C1=C(CCNc2ncnc3c2cnn3-c2ccccc2)CCCC1 | 8% (inactive) | 0.5
13 | Cc1nn2c3cc(N4CCOCC4)ccc3nc2c2ccccc12 | 0% (inactive) | –
14 | COc1ccc(CCNC(=O)CCCCn2c(=O)[nH]c3ccccc3c2=O)cc1OC | 9% (inactive) | –
15 | Cc1cc2c(=O)n(C)c(SCC(=O)c3cc4ccccc4o3)nc2s1 | 1% (inactive) | –
16 | O=S(=O)(O)CCN1CCOCC1 | 13% (inactive) | –
17 | Cn1c(=O)c2c(nc(N3CCCCCC3)n2CC(O)COc2ccc(Cl)cc2)n(C)c1=O (stereo not drawn) | 7% (inactive) | –
18 | COC(=O)[C@H](Cc1ccccc1)NC(=O)Nc1ccc(S(N)(=O)=O)cc1 | 10% (inactive) | –
19 | CCOC(=O)CSC1=C(C#N)C(c2sccc2C)CC(=O)N1 (stereo not drawn) | 6% (inactive) | –
20 | COc1cc2[nH]c(=O)n(CCC(=O)NC3CCN(Cc4ccccc4)CC3)c(=O)c2cc1OC | 27% (active) | –
21 | c1ccc(CCN2CN=C(Nc3nc4ccccc4o3)NC2)cc1 | 7% (inactive) | –
22 | Cc1cccc(NC(=O)c2ccc3ccccc3n2)n1 | 0% (inactive) | 0.5
23 | CCC1CCCCN1CCCNC(=O)Cn1nc(-c2ccccc2)ccc1=O (stereo not drawn) | 26% (active) | –
24 | CCN1CCN(c2c(Cl)cccc2NC(=O)c2ccc(Br)o2)CC1 | 8% (inactive) | –
25 | Cn1c(=O)[nH]c(=O)c2c1nc(Br)n2CCCCSc1nc2ccccc2o1 | 8% (inactive) | –
26 | CCCc1nnc(NC(=O)CN2C(=O)c3ccccc3S2(=O)=O)s1 | 4% (inactive) | –
27 | CCOC(=O)N1CCC(NC(=O)CCc2cn(C)c3ccccc23)CC1 | 30% (active) | –
28 | Nc1c(C(=O)NCc2ccccc2)nnn1Cc1cccc(Cl)c1 | 0% (inactive) | –
29 | Cc1ccccc1C(=O)Nc1cccc(-c2nnc(SCC(=O)O)n2C)c1 | 7% (inactive) | –
30 | CCOc1ccc(CNC(=O)C2CC(=O)N(C3CCCC3)C2)cc1OC (stereo not drawn) | 8% (inactive) | –
